Only some compounds are listed: those with a hit (about 1.4% of all), similar ones and a draw of the others.
Vif-A3F inh: qHTS for Inhibitors of Vif-A3F Interactions: qHTS; HeLa A3F-eYFP + Vif (tagged APOBEC3F with the HIV-1 protein that degrades it), YFP fluorescence increase; Potency, µM (titrated, usually from 46.1 µM), for inactives: at the highest dose activity, negative = active; 390,000 compounds, 0.2% hits; also: potency is read from the fitted curve at half-maximal effect; % of control where 0% means no effect; nearly all actives have a fitted effect of over 65% in size
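Fluorescence increase (Ex 488/Em 500-530) after overnight compound treatment at 37 deg C flags inhibition of Vif-driven A3F-eYFP loss in stable HeLa A3F-eYFP/Vif cells seeded overnight beforehand.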
12-LOX inh: Primary qHTS assay for inhibitors of human arachidonate 12S-lipoxygenase (ALOX12): Round 2. Potency, µM (titrated, usually from 108 µM), inactives show at the highest dose activity change, negative = inhibition, hits mostly inhibitors. purified 12hLO, xylenol orange hydroperoxide absorbance. Polyunsaturated fatty acid lipoxygenase ALOX12 (Homo sapiens), P18054. AID 1671190, 2021. 580,000 compounds, 1.1% hits; also: potency is read from the fitted curve at half-maximal effect; % is scaled to controls: 0 for no effect and ±100 for the full control effect
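Purified human 12hLO at 150 nM in 25 mM Hepes, 0.01% Triton X-100, pH 7.0, preincubated 15 min at room temperature with compound. Reaction started with 40 uM arachidonic acid, 30 min at room temperature. Hydroperoxide measured by Fe-xylenol orange, 573/405 nm absorbance ratio.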
pAkt inh: HTS Assay for Inhibitors of Akt Phophorylation: Primary Screen; AID 651550, 2012; 360,000 compounds, 0.32% hits; Neuro2A IGF-stimulated pAkt S473 HTRF, 20 min; stronger effect = lower value; activity change, % for hits at 50 µM; in the data active = activity change below about -80%; inconclusive = mostly about -51% to -80%; also: % is scaled to controls: 0 for no effect and ±100 for the full control effect
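Neuro2A cells in DMEM with 0.5% FBS, overnight at 37 deg C, given compound at single 50 µM final, then IGF (6 nM final) for 20 min at 37 deg C. Lysed; phospho-Akt Ser473 by HTRF after 24 h, 665/615 ratio.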
ASM inhibitor: Inhibitors of Secretory Acid Sphingomyelinase (S-ASM): qHTS; placental ASM, HMU-PC fluorogenic substrate, 60 min; 340,000 compounds, 0.006% hits; AID 504937, 2011; Sphingomyelin phosphodiesterase (Homo sapiens), P17405; Potency, µM (titrated, usually from 57.5 µM), for inactives: top-dose activity change, negative = inhibition, most hits filed as inhibitors; also: potency is read from the fitted curve at half-maximal effect
Target sequence (P17405 47-631 limits assumed): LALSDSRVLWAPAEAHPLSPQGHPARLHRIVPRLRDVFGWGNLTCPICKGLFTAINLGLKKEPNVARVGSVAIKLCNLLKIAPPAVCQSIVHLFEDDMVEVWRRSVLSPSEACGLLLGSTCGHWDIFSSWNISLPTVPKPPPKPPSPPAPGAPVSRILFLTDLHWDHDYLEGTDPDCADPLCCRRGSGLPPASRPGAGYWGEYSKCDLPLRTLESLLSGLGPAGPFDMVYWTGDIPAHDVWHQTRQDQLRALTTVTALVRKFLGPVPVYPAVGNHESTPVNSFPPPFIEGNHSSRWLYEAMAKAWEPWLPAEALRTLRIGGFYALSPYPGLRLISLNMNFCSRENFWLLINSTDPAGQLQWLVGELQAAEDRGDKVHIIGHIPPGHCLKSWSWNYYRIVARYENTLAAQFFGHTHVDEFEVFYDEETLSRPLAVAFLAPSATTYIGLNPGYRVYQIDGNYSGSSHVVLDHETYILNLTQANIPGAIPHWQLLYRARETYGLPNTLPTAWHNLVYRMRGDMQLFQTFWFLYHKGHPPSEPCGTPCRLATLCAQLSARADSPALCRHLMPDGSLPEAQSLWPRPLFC
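Fluorescence read-out (Ex 386 nm, Em 447 nm) after stopping the reaction at pH 10. Enzyme: ASM from human placenta; substrate HMU-PC0, 9 uM final; 60 min, 37 °C. Compound preincubation 10 min, ambient temperature.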
TSG101-PTAP inh: qHTS Assay for Iinhibitors of HIV-1 Budding by Blocking the Interaction of PTAP/TSG101; Fluorescence polarization, FITC-PTAP peptide / Tsg101 binding; Potency, µM (doses to about 115 µM), without a hit: at the highest dose activity change, negative = inhibition, hits mostly inhibitors; Tumor susceptibility gene 101 protein (Homo sapiens), Q99816; 340,000 tested, under 10 active; active = well fitted inhibition curve with a large enough effect in the main read-out, with a control signal flat, not every such curve was filed as active; inconclusive = small, poorly fitted or top-dose-only effect, or effect the other way, or a change in a side signal; inactive = no such curve, though single readings can be large or run the other way; also: potency is read from the fitted curve at half-maximal effect; % of control where 0% means no effect
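Tsg101 binding domain (10 uM final) was mixed with compound and a FITC-labeled PTAP peptide (50 nM final) in HEPES pH 7.5 buffer with NaCl, Tween 20, EDTA and TCEP; fluorescence polarization was read after 20 min at r.t.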
Vif-A3G inh: qHTS for Inhibitors of Vif-A3G Interactions: qHTS; Potency, µM (titrated, usually from 46.1 µM), inactives show at the highest dose activity, negative = active, most hits filed as inhibitors; AID 602310, 2012; DNA dC->dU-editing enzyme APOBEC-3G (Homo sapiens), Q9HC16; HeLa A3G-eYFP + Vif (tagged APOBEC3G with the HIV-1 protein that degrades it), YFP fluorescence, overnight; 410,000 compounds, 0.076% hits; also: potency is read from the fitted curve at half-maximal effect; % is scaled to controls: 0 for no effect and ±100 for the full control effect; nearly all actives have a fitted effect of over 60% in size
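HeLa cells stably expressing Vif and C-terminally eYFP-tagged A3G, seeded overnight at 37 deg C, then exposed to compound by pintool overnight at 37 deg C. Rise in yellow fluorescence (Ex 488/Em 500-530, Acumen) marks blocked Vif-driven A3G degradation.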
An asterisk follows results filed as active; i = inactive; ? = inconclusive; nt = no result given; [ ] = dose if it differs, or a comment. Unless noted, calls follow the shape of the dose curve; as a rule, active = well fitted curve in the direction sought with a large enough effect; inconclusive = small, poorly fitted or top-dose-only effect, or another doubt; inactive = no such curve, though single readings can be large; an effect the other way counts as inactive or inconclusive.

SMILES | Vif-A3F inh | 12-LOX inh | pAkt inh | ASM inhibitor | TSG101-PTAP inh | Vif-A3G inh
Cc1[nH]c(=S)sc1Cc1ccc(F)cc1 | -18% | ? | i | 5% | -1% | -1%
CCOC(=O)c1cc(-c2ccccc2)sc1NC(=S)Nc1cccc(C)n1 | -12% | 20µM* | i | 5% | 0% | 7%
COc1cc(/C=N/NC(=O)CNc2cccc(C(F)(F)F)c2)ccc1OC(=O)c1ccccc1F | nt | 4% | nt | nt | nt | nt
Cc1c2cnn(CC(=O)NCc3ccc(F)cc3)c(=O)c2c(C)n1Cc1ccccc1F | 0% | -26% | nt | nt | nt | -13%
C#CCOc1c(Cl)cc(/C=C2/C(=O)ON=C2C)cc1OCC | -10% | 45µM* | i | -2% | 0% | -1%
CCN(CC)C(=O)C1CCCN(C/C=C/c2ccccc2)C1 (stereo not drawn) | -6% | -17% | -105%* | 6% | -7% | 0%
N#Cc1c(Nc2cccc(F)c2)sc(C(=O)c2ccc(Cl)cc2)c1N | -3% | 45µM* | nt | nt | nt | -4%
CCCCc1c(C)nc2cc(-c3ccco3)[nH]n2c1=O | 3% | ? | i | -3% | 0% | -2%
Cc1ccc(-c2ccc(/C=N/NC(N)=S)o2)cc1 | 5.6µM* | 45µM* | i | 41% | -5% | -19%
O=C(NCc1ccc(O)cc1)c1cnc2ccccc2n1 | nt | 1% | nt | nt | nt | nt
CCCCc1n[nH]c(=S)n1Cc1ccc(C)cc1 | ? | ? | i | 3% | 2% | -1%
O=[N+]([O-])c1ccc(N2CCN(S(=O)(=O)c3ccc4ccccc4c3)CC2)c2ncccc12 | nt | -5% | nt | nt | nt | nt
N#C/C(=C(/O)CCl)c1nc2c(s1)CCc1ccccc1-2 | ? | 16µM* | i | 2% | 1% | ?
O=c1c2ccccc2sc2ccc(NCCCN3CCOCC3)cc12 | 22µM* | 14µM* | i | -11% | 1% | ?
O=C1c2ccccc2NC(c2ccc(Cl)cc2Cl)N1O (stereo not drawn) | 6% | 10µM* | -132%* | -4% | -4% | -8%
Cc1ccc(S(=O)(=O)c2cc(Nc3ccccc3)ccc2O)cc1 | -6% | ? | i | 3% | -1% | -7%
CCCOc1ccc(C(=O)CCN(C)C)cc1 | nt | -85% | nt | nt | nt | nt
COCCn1c(SCCCc2ccccc2)nc2c1c(=O)[nH]c(=O)n2C | 6% | -28% | i | -5% | -3% | 1%
S=c1[nH]nc(-c2ccco2)n1-c1ccc(Cl)cc1 | 0% | 40µM* | i | -2% | -4% | -7%
CCC1=C(C(=O)OC)C(c2cccc(F)c2)N2C(CC(=O)NCC3CCCO3)=CSC2=N1 (stereo not drawn) | nt | 62% | nt | nt | nt | nt
CCN1CCN(c2ccccc2NC(=O)CCc2nc(-c3ccsc3)no2)CC1 | nt | -4% | nt | nt | nt | nt
O=C(N/N=C/c1ccc(-c2ccc(S(=O)(=O)Nc3ncccn3)cc2)o1)c1cc2ccccc2cc1O | 6% | 13µM* | i | 35% | -5% | 0%
O=C(CCOc1ccccc1)Nc1ccc(N2CCOCC2)cc1 | nt | -16% | nt | nt | nt | nt
Cc1cc(NS(=O)(=O)c2ccc(NC(=S)NC(=O)c3ccncc3)cc2)no1 | 0% | -20% | i | 5% | 1% | 0%
COc1ccc(/C=C/C(=O)OCc2cc(=O)oc3cc(C)ccc23)cc1 | nt | 4% | nt | nt | nt | nt
C/C(=N\NC(N)=S)C1C2C3CC4C5CC(C42)C1C53 (stereo not drawn) | ? | 18µM* | i | 4% | 0% | 1%
COc1ccc(-c2coc3cc(OC(C)=O)ccc3c2=O)cc1 | nt | 30% | nt | nt | nt | nt
Cc1ccc(NNC2CC(=O)N(c3cccc(Cl)c3)C2=O)cc1 (stereo not drawn) | 0% | 20µM* | i | -3% | 0% | -27%

Screens from PubChem BioAssay.
